# Screening data (PubChem BioAssay)
# TDP1 cell noCPT: qHTS for Inhibitors of human tyrosyl-DNA phosphodiesterase 1 (TDP1): qHTS in cells in absence of CPT; DT40 Tdp1-/- hTDP1 cells, no CPT, ATP luminescence, 48 h; Potency, µM (titrated, usually from 46.2 µM), most hits filed as inhibitors; hit rate 15% among 420,000; also: nearly all actives have a fitted effect of over 55% in size
#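 Compound effects on proliferation are scored in DT40 Tdp1-/-;hTDP1 cells in the absence of CPT. ATP levels (CellTiter-Glo luminescence) are recorded after a ≥48 hr, 37 °C incubation.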
# HT1080NT lethal: kills 2HG-producing HT-1080-NT fibrosarcoma cells | Potency, µM (top dose mostly 46.1 µM), actives largely listed as cytotoxic | hit rate 1.6% among 360,000 | AID 686970 | HT-1080-NT fibrosarcoma viability, CellTiter-Glo ATP luminescence, 48 h;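 also: NT is the 2HG producing partner of a matched IDH1 knockdown line; nearly all actives have a fitted effect of over 55% in size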
#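 Toxicity toward the 2HG-producing NT line was scored as %Activity, normalised to DMSO and no-cell wells, from CellTiter-Glo luminescence after 48 hours' treatment.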
# HT1080 IDH1KD tx: kills HT-1080 cells with IDH1 knockdown; HT-1080 IDH1 knockdown viability, ATP luminescence, 48 h; Potency, µM (titrated, usually from 46.1 µM), actives largely listed as cytotoxic; hit rate 2% among 360,000; AID 686971
#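 IDH1KD HT-1080 cells, 750/well, RPMI + 5% FBS; compound pinned after 2 h settling; 48 h, 37 °C; CellTiter-Glo luminescence; % activity normalised to DMSO and no-cell wells; curves fitted, classed by r2 and efficacy.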
# DT40 TDP1 CPT: DT40-hTDP1 cell growth loss with CPT | chicken DT40 Tdp1-/-;hTDP1 cells + 20 nM CPT, ATP luminescence, 48 h | Potency, µM (highest dose often 46.2 µM), most hits filed as inhibitors | hit rate 12% among 420,000; also: nearly all actives have a fitted effect of over 55% in size
#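 Chicken DT40 Tdp1-/- cells stably complemented with human TDP1 were seeded at 400 cells/well in medium containing 20 nM camptothecin, exposed to pin-transferred compounds, and grown at 37 °C for at least 48 hr. Viability was read as ATP luminescence.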
# IL1B secr inh: inflammasome signaling inhibition, IL-1 beta readout; hit rate 4.7% among 360,000; THP-1 LPS/ATP IL-1B secretion, AlphaLISA, 16 h; active compounds read low; activity change, % at 57.5 µM; in the data active = activity change below about -50%; inconclusive = mostly about -30% to -49%
#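 Secreted IL-1B measured by AlphaLISA bead assay after 16 h compound exposure of THP-1 cells; compounds (final up to 57.5 uM) added 1 h before LPS (250 ng/mL) and ATP (1.25 mM) stimulation; lower signal means less secretion.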
# Numbers stand for hits; n = inactive; u = inconclusive; x = no result shown; ! = a repeat was not active. The list is not random: actives were taken first. Their share in the collection is about 19%. Unless noted, calls follow the shape of the dose curve; as a rule, active = well fitted curve in the direction sought with a large enough effect; inconclusive = small, poorly fitted or top-dose-only effect, or another doubt; inactive = no such curve, though single readings can be large; an effect the other way counts as inactive or inconclusive.
SMILES,TDP1 cell noCPT,HT1080NT lethal,HT1080 IDH1KD tx,DT40 TDP1 CPT,IL1B secr inh
CCn1c(SCC(=O)N2CCOCC2)nc2c([nH]c3ccccc32)c1=O,n,n,n,n,n
COc1ccccc1C(=O)Nc1ccc2nc(N3CCC(C)CC3)cc(C)c2c1,16.4µM,x,x,u,x
O=C(CSc1nnc(COc2cccc3cccnc23)o1)c1ccc(F)cc1,4.1µM,10µM,5µM,4.1µM,n
COCCNc1nc(Oc2cccc(NC(C)=O)c2)c2sc(-c3ccccc3)cc2n1,u,n,n,u,n
CNC(=O)c1cn2c3c(ccc(Cl)c3c1=O)OC(C)C2 (centres undefined),n,n,n,n,n
CC(=O)N1c2ccccc2Oc2cc3ccccc3cc21,n,n,n,n,n
CCc1ccc(NC(=O)Cn2c(=O)nc(-c3ccccc3F)c3cc(Cl)ccc32)cc1,n,x,x,n,x
Cc1cc(C)cc(NC(=S)Nc2cccc3cnccc23)c1,u,n,n,n,n
CC(=O)Nc1ccc(-c2ccnc3c2CC(C(=O)Nc2ccc4c(c2)OCO4)O3)cc1 (centres undefined),8.2µM,u,15µM,6.5µM,n
COc1ccc(Cc2c(-c3ccccc3)nc3c(C)cc(Br)cn23)c(C)c1,u,n,u,16µM,n
COc1cc(C(=O)NC(=S)Nc2nc(-c3ccc(F)cc3)cs2)cc(OC)c1OC,n,n,n,n,n
CCOC(=O)N1CCc2c(sc(NCc3sccc3C)c2C(=O)Nc2cc(OC)ccc2OC)C1,n,x,x,n,x
OCCNc1nc(-c2ccccc2)c2cc(Cl)ccc2n1,n,u,u,n,n
O=S(=O)(NCc1ccccc1)[C@@H]1CC2C=CC1C2 (some centres undefined),u,n,n,n,n
Cc1cccc2c1cnn2C(=O)Nc1cc(F)ccc1F,n,n,n,n,n
COc1ccc(OC)c(NC(=O)c2c(NCc3sccc3C)sc3c2CCCCC3)c1,2.59µM,x,x,7.31µM,x
CCC(CO)Nc1nc2ccc(Cl)cc2c2ccccc12 (centres undefined),u,u,18µM,u,-79
O=C(O)C[C@]1(C(=O)Nc2ccc(F)cc2)CC(/C=C/c2ccccc2)=NO1,n,n,n,n,n
CNc1ccc2ncc(-c3ccc(OC)c(OC)c3)n2n1,2.1µM,18µM,u,2.6µM,-66
Clc1ccc(CN2CCCCCCC2)cc1Cl,u,n,n,n,n
Cc1ccccc1NC(=O)c1nc(-c2ccncc2)no1,n,x,x,n,x
Cc1nc([N+](=O)[O-])c(Br)n1CC(=O)c1cccc([N+](=O)[O-])c1,16.4µM,n,u,14.6µM,-97.9
CCCCCCN1C[C@H](O)[C@@H](n2cc(COC(=O)c3ccccc3)nn2)C[C@@H]1c1ccc(C)cc1,16µM,n,n,u,n
Cc1cc(Cl)ccc1C(=O)C1CCCN(C(=O)c2ccoc2)C1 (centres undefined),15µM,n,n,u,n
Cc1ccc([N+](=O)[O-])cc1NC(=O)Nc1cccc(F)c1,9.2µM,n,n,4.61µM,n
SMILES,TDP1 cell noCPT,HT1080NT lethal,HT1080 IDH1KD tx,DT40 TDP1 CPT,IL1B secr inh
COc1cccc(N2C(=O)C(CC(=O)Nc3cccc(F)c3)N(C3CCCC3)C2=O)c1 (centres undefined),n,x,x,n,x
Cc1ccc(OCc2cc(C(=O)N3CCCC(O)C3)no2)cn1 (centres undefined),n,n,n,n,n
COC(=O)c1ccc(/C=C/c2c(-c3ccsc3)oc3ccc(N4CCOCC4)cc23)cc1,u,n,n,18.4µM,n
Cc1cccc(C)c1NC(=O)CN(C1CCCCC1)S(C)(=O)=O,n,n,n,n,n
O=C(Nc1nccs1)c1ccc(-c2ccccc2[N+](=O)[O-])o1,u,n,n,u,n
O=C(NC1CCCC1)C1C(c2ccc(C(F)(F)F)cc2)=Nc2ccccc2N1C(=O)c1ccco1 (centres undefined),u,u,u,16µM,n
O=C(NCc1ccccc1)c1c2c(nc3ccccc13)C(=O)N(C1CCCCC1)C2,18.4µM,x,x,16.4µM,x
CN(CCOc1ccc(Cl)cc1)C(=O)C1CCN(C(=O)c2ccc(Cl)cc2)CC1,u,n,n,u,-61
CCCCN(C)C(=O)c1ccc(Nc2nc(C(N)Cc3ccccc3)cs2)nc1 (centres undefined),15µM,23µM,n,23µM,n
O=C(Nc1cc2c3c(c1)CC(=O)N3CCC2)c1ccccc1Br,n,n,n,n,n
Cc1ccc(SC[C@H](C)CN2CCC(NC(=O)OCc3ccccc3)CCC2=O)cc1 (some centres undefined),u,u,u,u,n
CC(=O)NC/C(C)=N\Nc1ccc([N+](=O)[O-])cc1,u,4.61µM,3.66µM,u,n
COc1ccc(-c2nc3ccccc3o2)cc1NC(=O)c1cccc2c(Cl)cccc12,n,x,x,n,x
COc1ccc(Cc2c(-c3cccc(Cl)c3)nc3c(C)cc(Br)cn23)c(C)c1,2.6µM,21µM,23µM,2.6µM,u
C=CCn1c(N2CCOCC2)nc2c1c(=O)[nH]c(=O)n2C,n,n,n,n,n
CC(NC(=O)c1cccs1)C(S)c1ccccc1 (centres undefined),u,n,n,u,n
COc1ccc(CCNC(=O)C2CCN(C(=O)c3ccc(OC)c(OC)c3)CC2)cc1,n,n,n,n,n
CSc1ccccc1C(=O)C1CCCN(Cc2c(C)n(C)n(-c3ccccc3)c2=O)C1 (centres undefined),29.1µM,n,n,u,n
Cc1ccc(S(=O)(=O)N2CCN(C(=O)c3cc4c(s3)CCCC4)CC2)cc1,16µM,n,n,u,n
COc1ccc(/C=C(\C#N)C(=O)NCCc2ccccc2)cc1OCc1ccccc1,16.4µM,n,u,u,n
COc1ccc(CCNC(=O)CCSCc2ccccc2F)cc1OC,n,n,n,n,n
O=C(CCS(=O)(=O)c1ccccc1)N(CCCN1CCOCC1)c1nc2ccccc2s1,3.7µM,n,u,5.2µM,-107
O=C(NNC(=O)c1ccc2ccccc2n1)c1ccc(O)cc1,u,n,n,u,n
Cc1noc(C)c1C(=O)NCC(=O)Nc1ccccc1Br,n,n,n,n,n
CN(C(=O)c1ccccc1)C(=O)c1ccccc1,n,n,n,n,n
NC(=O)NCCN1CCN(c2ncc(C(F)(F)F)cc2Cl)CC1,n,n,n,n,n
O=C(Nc1ccc(Br)cc1Br)Nc1cccc2[nH]c([C@@H]3O[C@H](CO)[C@@H](O)[C@H](O)[C@H]3O)nc12,n,n,n,n,n
CCOC(=O)c1c(-c2ccc(C)cc2)csc1NC(=O)CCN1CCOCC1,23µM,n,n,u,n
